The results in this text go back to PubChem BioAssay (Tox21).

A short description of test [1]: qHTS assay to identify small molecule agonists of the estrogen receptor alpha (ER-alpha) signaling pathway in the presence of an antagonist - cell viability counter screen (AID 1259386).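 Also: cells exposed to compounds for 22 h at 37 °C before the viability read; nearly all actives have a fitted effect of over 30% in size.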 Also: potency is read from the fitted curve at half-maximal effect. In short, it runs like this: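 In this counter screen, compound effects on VM7Luc4E2 viability were tested in the presence of the antagonist ICI-182,780 at 10.0nM final. Compounds were dosed at 15 concentrations, exposure lasted 22hr, and the CellTiter-Fluor signal was read.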
On the technique in general: In qHTS, concentration-response curves come from the screen itself.

Test [2] addresses Progesterone receptor (Homo sapiens) (UniProt P06401). In words: qHTS assay to identify small molecule agonists of the progesterone receptor (PR) signaling pathway (AID 1346784; calls by dose curve; also: nearly all actives have a fitted effect of over 30% in size). A digest of the protocol:
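Agonist qHTS: compounds pinned onto 3,000 PR-UAS-bla HEK 293T cells per well in charcoal-stripped serum medium, 16hr at 37C, then beta-lactamase activity measured by LiveBLAzer FRET fluorescence after 2 hours at room temperature.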

The target is the same in test [3]. The test can be described thus: qHTS assay to identify small molecule antagonists of the progesterone receptor (PR) signaling pathway (AID 1346795; active = well fitted inhibition curve with a large enough effect in the signal ratio in the repeat runs, not every such curve was filed as active; the % refers to the signal ratio; also: potency is read from the fitted curve at half-maximal effect). In short, it runs like this:
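Antagonist mode with agonist R5020 at 1 nM final and 16 hr incubation at 37C. Reporter was beta-lactamase driven by UAS in HEK293T (PR-UAS-bla), 2% charcoal-stripped serum; signal from LiveBLAzer FRET substrate, 2 hr at room temperature.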

A short description of test [4]: qHTS assay to identify small molecule antagonists of the progesterone receptor (PR) signaling pathway - cell viability counter screen (AID 1346798). Also: nearly all actives have a fitted effect of over 50% in size. Also: potency is read from the fitted curve at half-maximal effect. In short, it runs like this:
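Cytotoxicity read as CellTiter-Glo luminescence (30 min, room temperature) in the same wells as the beta-lactamase readout. HEK293T PR-UAS-bla cells in charcoal-stripped 2% FBS received compound and R5020, then 16 h at 37C, 5% CO2.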

Test [5] can be described thus: qHTS assay to identify small molecule agonists of the progesterone receptor (PR) signaling pathway - cell viability counter screen (AID 1346799; calls by dose curve; also: nearly all actives have a fitted effect of over 45% in size; also: potency is read from the fitted curve at half-maximal effect). A digest of the protocol:
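Cytotoxicity measured by CellTiter-Glo luminescence (30 min, RT) in the same wells as the PR beta-lactamase agonist read. Those HEK293T cells had 16 h compound treatment at 37 C in 2% charcoal-stripped FBS medium.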

Test [6] in a line: qHTS assay to identify small molecule antagonists of the TGF-beta/Smad signaling pathway - cell viability counter screen (AID 1346824). Also: nearly all actives have a fitted effect of over 50% in size. In short, it runs like this:
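SBE-bla HEK 293T cells were plated overnight at 37 C, then given compounds in DMSO plus TGF-beta1 (added as 0.25 ng/mL solution) for 5 hr. After the bla read, CellTiter-Glo was added to the same wells and luminescence read after 30 min at room temperature.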

Test [7] is described as follows: qHTS assay to identify small molecule agonists of the TGF-beta/Smad signaling pathway - cell viability counter screen (AID 1346829). Also: top concentration of the series differs between compounds; nearly all actives have a fitted effect of over 45% in size. A digest of the protocol:
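Tox21 qHTS format: SBE-bla HEK 293T cells treated with DMSO-dissolved compounds for 5 hr; CellTiter-Glo luminescence after 30 min at room temperature.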

The nature of test [8]: qHTS assay to identify small molecule agonists of the TGF-beta/Smad signaling pathway (AID 1346859; active = well fitted activation curve with a large enough effect in the signal ratio in the repeat runs, not every such curve was filed as active; the % refers to the signal ratio; also: series mostly up to about 77 µM). A digest of the protocol:
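Fluorescence (ex 405 nm; em 460 and 530 nm) was read 2 h after LiveBLAzer FRET substrate at RT. The preceding compound treatment of overnight-plated SBE-bla HEK293T cells lasted 5 h at 37 C.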

In test [9] the target is Thyrotropin-releasing hormone receptor (Homo sapiens) (UniProt P34981). The test can be described thus: qHTS assay to identify small molecule antagonists of the thyrotropin-releasing hormone receptor (TRHR) signaling pathway (AID 1346877; active = well fitted inhibition curve with a large enough effect in the repeat runs, not every such curve was filed as active; also: series mostly up to about 51 µM). A digest of the protocol: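 Kinetic fluorescence (3 min, 1 s resolution) following stimulation with TRH at 1 nM final; HEK293 cells bearing human TRHR; 5 min compound preincubation at RT; concentration-response over 15 points, triplicates.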
Thyrotropin-releasing hormone receptor (Homo sapiens), sequence (P34981 whole entry, looked up): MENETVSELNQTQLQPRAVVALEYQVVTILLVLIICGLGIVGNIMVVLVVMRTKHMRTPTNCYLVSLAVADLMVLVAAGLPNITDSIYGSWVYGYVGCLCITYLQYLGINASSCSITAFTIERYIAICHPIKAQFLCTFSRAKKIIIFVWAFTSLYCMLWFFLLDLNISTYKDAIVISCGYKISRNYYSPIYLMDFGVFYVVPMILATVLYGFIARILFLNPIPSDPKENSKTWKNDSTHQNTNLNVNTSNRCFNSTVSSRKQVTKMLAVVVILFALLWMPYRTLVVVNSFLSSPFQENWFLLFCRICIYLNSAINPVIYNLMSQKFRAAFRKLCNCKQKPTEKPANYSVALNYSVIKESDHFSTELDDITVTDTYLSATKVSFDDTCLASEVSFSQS

Test [10] has the same target. In words: qHTS assay to identify small molecule agonists of the thyrotropin-releasing hormone receptor (TRHR) signaling pathway (AID 1346891; calls by dose curve; also: series mostly up to about 58 µM). In short, it runs like this:
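Agonist-mode intracellular calcium readout: kinetic fluorescence over 3 min at 1 s intervals after compound addition to TRHR-HEK293 cells (18 h seeded, 2 h dye-loaded at 37 C). Fifteen concentrations, triplicates.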

The nature of test [11]: Caspase-3/7 induction in HepG2 cells by small molecules, qHTS assay (AID 1346978). Also: nearly all actives have a fitted effect of over 15% in size. Also: potency is read from the fitted curve at half-maximal effect. A digest of the protocol:
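Wild-type HepG2 cells (2,000/well) were settled 5 h at 37 C, 5% CO2, then exposed to compounds in DMSO for 17 h. Caspase-3/7 activity was read by luminescence 30 min after adding Caspase-Glo 3/7 reagent at room temperature.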

A short description of test [12]: Caspase-3/7 induction in CHO-K1 cells by small molecules, qHTS cell viability counter screen (AID 1346979). Also: nearly all actives have a fitted effect of over 35% in size. Also: potency is read from the fitted curve at half-maximal effect. In short, it runs like this:
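Cytotoxicity counter screen: CellTiter-Fluor added to compound-treated wild-type CHO-K1 cells at 16 h (37C, 5% CO2), fluorescence measured 1 h later; same wells as caspase-3/7 measurement.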

Test [13] in a line: Caspase-3/7 induction in CHO-K1 cells by small molecules, qHTS assay (AID 1346980). Also: nearly all actives have a fitted effect of over 15% in size. Also: potency is read from the fitted curve at half-maximal effect. A digest of the protocol:
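Wild-type cells were seeded at 1,500 per well and settled 5 hr at 37 C, 5% CO2, then exposed to DMSO-dissolved compounds for 17 hr. Caspase-Glo 3/7 reagent was added, and luminescence was read after 30min at room temperature.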

Test [14] can be described thus: Caspase-3/7 induction in HepG2 cells by small molecules, qHTS cell viability counter screen (AID 1346981). Also: nearly all actives have a fitted effect of over 30% in size. Also: potency is read from the fitted curve at half-maximal effect. In short, it runs like this: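 In this quantitative HTS counter screen, compounds delivered in DMSO were left on unmodified HepG2 cells for 16 hr at 37 C. Viability was then determined fluorometrically with CellTiter-Fluor, in parallel with caspase-3/7 induction in the same wells.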

The target in test [15] is Nuclear receptor subfamily 1 group I member 2 (Rattus norvegicus) (UniProt Q9R1A7). The test can be described thus: Rat pregnane X receptor (rPXR) activation by small molecules, qHTS assay (AID 1346983). Also: nearly all actives have a fitted effect of over 20% in size. The following applies: rPXR luciferase reporter cells, One-Glo luminescence, 24 h; max activation: active compounds read high. In short, it runs like this:
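Cell-based rPXR luciferase reporter assay, 2,000 cells per well, rested 5hr at 37 C before compound addition in DMSO, then 24 hr at 37 C. One-Glo reagent was added and luminescence read after 30 min at room temperature.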

For test [16], the target named is Nuclear receptor subfamily 1 group I member 2 (Homo sapiens) (UniProt O75469). In words: CYP3A4 induction through human pregnane X receptor (PXR) by small molecules, qHTS assay (AID 1346984). Also: nearly all actives have a fitted effect of over 40% in size. Also: potency is read from the fitted curve at half-maximal effect. A digest of the protocol: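 Induction measured in HepG2-based DPX-2 cells co-expressing human PXR and a CYP3A4 promoter-driven luciferase. After a 24-hour compound exposure, cells received CYP3A4 luciferin substrate at 3uM final for 3 hours, and light output was then recorded.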
Nuclear receptor subfamily 1 group I member 2 (Homo sapiens), sequence (O75469 whole entry, looked up): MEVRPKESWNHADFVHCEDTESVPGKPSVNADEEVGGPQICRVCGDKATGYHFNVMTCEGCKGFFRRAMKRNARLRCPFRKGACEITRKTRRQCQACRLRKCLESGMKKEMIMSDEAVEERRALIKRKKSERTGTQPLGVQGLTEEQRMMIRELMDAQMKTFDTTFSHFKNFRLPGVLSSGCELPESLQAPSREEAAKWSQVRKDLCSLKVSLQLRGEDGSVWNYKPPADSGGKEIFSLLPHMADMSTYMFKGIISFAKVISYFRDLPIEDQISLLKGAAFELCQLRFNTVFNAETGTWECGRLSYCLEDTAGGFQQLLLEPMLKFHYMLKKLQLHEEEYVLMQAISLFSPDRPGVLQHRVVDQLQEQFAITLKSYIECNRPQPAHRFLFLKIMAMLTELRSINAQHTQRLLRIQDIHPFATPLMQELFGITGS

Test [17] shares this target. The test can be described thus: Human pregnane X receptor (PXR) activation by small molecules, qHTS assay (AID 1346985). Also: nearly all actives have a fitted effect of over 40% in size. In short, it runs like this: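 DPX-2 cells (HepG2 co-transfected with a PXR response element and a CYP3A4-promoter luciferase construct) were seeded at 2,000 per well, rested 5 hr at 37C, then exposed to DMSO-dissolved compounds for 24 hr. Activation was read as luciferase luminescence.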

Test [18] concerns the target Cytochrome P450 2D6 (Homo sapiens) (UniProt P10635). The test can be described thus: Cytochrome P450 Family 2 Subfamily D Member 6 (CYP2D6) small molecule antagonists: luciferase reporter qHTS assay (AID 1671196). Also: nearly all actives have a fitted effect of over 50% in size. Also: potency is read from the fitted curve at half-maximal effect. A digest of the protocol: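 Test chemicals meet CYP2D6 plus proluciferin substrate (10 min, RT); NADPH regenerating solution then drives turnover for 1 h. Detection reagent halts the reaction; luminescence measured after 20 min.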

Test [19] in a line: Human pregnane X receptor (PXR) small molecule agonists, qHTS cell viability counter screen (AID 1346977). Also: nearly all actives have a fitted effect of over 50% in size. Also: potency is read from the fitted curve at half-maximal effect. A digest of the protocol:
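Same-well viability read: CellTiter-Fluor added after 23 hr compound exposure, fluorescence measured 1 hr later. Cells were PXR-Luc HepG2 seeded at 2,000/well in 5% charcoal-stripped FBS medium, rested 5 hr before dosing at 37 C.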

Test [20] has as its target Nuclear receptor subfamily 1 group I member 2 (Homo sapiens) (UniProt O75469). The test can be described thus: Human pregnane X receptor (PXR) small molecule agonists, qHTS assay (AID 1346982). Also: nearly all actives have a fitted effect of over 35% in size. Also: potency is read from the fitted curve at half-maximal effect. In short, it runs like this: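 Reporter HepG2 cells expressing PXR-Luc are cultured in charcoal-stripped FBS (5%), treated with compounds for 24 hr at 37 C, and assayed by ONE-Glo luminescence after 30 min at room temperature.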

Unmarked numbers belong to inactive results. Inconclusive results are not listed. Calls of active or inactive are those of the source. Unless noted, calls follow the shape of the dose curve; as a rule, active = well fitted curve in the direction sought with a large enough effect in the repeat runs; inconclusive = weak or mixed curves; inactive = no such curve, though single readings can be large; an effect the other way counts as inactive or inconclusive.
% is scaled to controls: 0 for no effect and ±100 for the full control effect.

Progesterone receptor (Homo sapiens), sequence (P06401 whole entry, looked up): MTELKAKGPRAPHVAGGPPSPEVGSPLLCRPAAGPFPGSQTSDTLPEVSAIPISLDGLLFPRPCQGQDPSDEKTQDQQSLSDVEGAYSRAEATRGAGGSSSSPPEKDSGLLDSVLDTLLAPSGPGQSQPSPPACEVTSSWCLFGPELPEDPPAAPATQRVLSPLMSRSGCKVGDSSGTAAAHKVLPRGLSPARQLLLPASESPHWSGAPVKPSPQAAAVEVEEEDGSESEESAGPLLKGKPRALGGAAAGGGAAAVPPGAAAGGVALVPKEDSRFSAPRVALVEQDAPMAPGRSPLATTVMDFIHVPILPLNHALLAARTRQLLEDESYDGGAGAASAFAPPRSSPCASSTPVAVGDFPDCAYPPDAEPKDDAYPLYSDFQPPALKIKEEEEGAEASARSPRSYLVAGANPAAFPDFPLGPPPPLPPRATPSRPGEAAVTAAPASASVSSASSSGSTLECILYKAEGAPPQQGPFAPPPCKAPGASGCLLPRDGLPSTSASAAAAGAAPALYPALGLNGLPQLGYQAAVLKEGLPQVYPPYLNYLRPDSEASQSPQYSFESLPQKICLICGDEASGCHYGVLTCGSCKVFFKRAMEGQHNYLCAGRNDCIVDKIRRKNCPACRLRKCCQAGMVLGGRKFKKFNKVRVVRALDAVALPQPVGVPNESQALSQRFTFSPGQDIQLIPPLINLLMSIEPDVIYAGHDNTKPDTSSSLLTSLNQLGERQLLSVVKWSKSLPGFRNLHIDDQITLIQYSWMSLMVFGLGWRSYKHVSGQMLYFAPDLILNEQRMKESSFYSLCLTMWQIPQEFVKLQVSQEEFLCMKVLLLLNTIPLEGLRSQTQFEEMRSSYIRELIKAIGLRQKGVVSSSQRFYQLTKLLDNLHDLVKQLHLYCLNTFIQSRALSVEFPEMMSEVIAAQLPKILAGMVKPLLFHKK
Cytochrome P450 2D6 (Homo sapiens), sequence (P10635 whole entry, looked up): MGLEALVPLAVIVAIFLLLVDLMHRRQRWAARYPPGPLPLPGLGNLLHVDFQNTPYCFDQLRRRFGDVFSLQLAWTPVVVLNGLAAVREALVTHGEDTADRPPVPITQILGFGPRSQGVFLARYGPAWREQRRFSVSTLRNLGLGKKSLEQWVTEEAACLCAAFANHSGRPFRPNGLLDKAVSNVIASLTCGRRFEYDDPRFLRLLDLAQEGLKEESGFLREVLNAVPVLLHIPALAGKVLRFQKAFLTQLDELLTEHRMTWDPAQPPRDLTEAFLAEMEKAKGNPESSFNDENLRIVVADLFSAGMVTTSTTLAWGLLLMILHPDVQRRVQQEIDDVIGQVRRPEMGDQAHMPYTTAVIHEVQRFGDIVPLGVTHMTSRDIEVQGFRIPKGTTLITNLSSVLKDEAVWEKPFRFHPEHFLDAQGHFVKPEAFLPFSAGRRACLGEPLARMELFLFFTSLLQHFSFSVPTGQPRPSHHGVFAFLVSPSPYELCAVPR
Nuclear receptor subfamily 1 group I member 2 (Rattus norvegicus), sequence (Q9R1A7 whole entry, looked up): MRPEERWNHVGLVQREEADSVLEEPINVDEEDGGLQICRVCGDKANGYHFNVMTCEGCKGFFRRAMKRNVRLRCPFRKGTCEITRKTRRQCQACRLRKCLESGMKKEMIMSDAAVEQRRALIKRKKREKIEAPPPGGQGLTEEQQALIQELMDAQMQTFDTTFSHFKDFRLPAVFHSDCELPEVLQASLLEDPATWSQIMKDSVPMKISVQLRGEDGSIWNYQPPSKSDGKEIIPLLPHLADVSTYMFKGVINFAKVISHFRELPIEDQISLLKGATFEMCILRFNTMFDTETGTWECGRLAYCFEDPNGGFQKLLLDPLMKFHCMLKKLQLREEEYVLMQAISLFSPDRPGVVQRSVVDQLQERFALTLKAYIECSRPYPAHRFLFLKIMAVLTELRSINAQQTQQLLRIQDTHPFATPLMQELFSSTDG

Turning to `COc1ccc(C(=O)N2CCN(CC(=O)N3CCOCC3)CC2)cc1`, the Potency result in [1], in test [2], in test [3], in [4], in test [5] and in test [6] was “inactive” throughout. In addition, the Potency result in test [8], in test [10], in test [11], in [12], in test [13] and in test [14] was “inactive” throughout. In addition, the Potency result in test [16], in [17] and in test [18] was “inactive” throughout. Moreover, the call in test [7] and in test [9] was inactive. For the same compound, the max activation in test [15] was -1.44%.

Take `CCN(CC)CCNc1ccc(CNC=O)c2sc3ccc(OC)cc3c(=O)c12`: the Potency is 13.7 µM (active) in [1]; 43.3 µM (active) in test [3]; 24.3 µM (active) in test [4]; 27.3 µM (active) in test [5]; 9.69 µM (active) in [19]; 61.1 µM (active) in [11]. The Potency is 6.11 µM (active) in [12], 30.6 µM (active) in [13], 9.69 µM (active) in test [14] and 6.33 µM (active) in [18]. The Potency entry in [2], in [6], in [8], in [10] and in [20] was “inactive” each time. In addition, the call in test [7] and in [9] was inactive.

`COC(=O)c1ccc(I)cc1S(=O)(=O)NC(=O)Nc1nc(C)nc(OC)n1`: the Potency entry in [1], in test [2], in [3], in test [4], in test [5] and in test [6] was “inactive” in each case. The Potency entry in test [8], in test [10], in test [19], in test [11], in test [14] and in test [20] was “inactive” in each case. Further, the Potency entry in [18] was “inactive”. In addition, the outcome in test [7] and in [9] was inactive.

In the case of `CCCCCCCCCCCC(=O)OC[C@@H](O)[C@H]1OC[C@H](OCCO)[C@H]1OCCO`, the Potency entry in [1], in test [2], in test [3], in test [4], in [5] and in test [6] was “inactive” each time. Further, the Potency result in test [8], in test [10], in test [19], in test [11], in [12] and in test [14] was “inactive” in each case. The Potency entry in [18] was “inactive”. For the same compound, the compound was classed as inactive in [7] and in test [9].

On to `NS(=O)(=O)c1ccc(N2CCCCS2(=O)=O)cc1`, for which the Potency result in test [1], in test [2], in test [3], in test [4], in test [5] and in test [6] was “inactive” in each case. The Potency entry in [8], in test [10], in [19], in [11], in [12] and in [13] was “inactive” throughout. The Potency result in test [14], in test [20] and in test [18] was “inactive” in each case. The outcome in test [7] and in [9] was inactive.

For `OC(C#CCN1CCCC1)(c1ccccc1)c1ccccc1`, the Potency entry in test [1], in test [2], in test [3], in [4], in test [5] and in test [6] was “inactive” each time. Besides, the Potency entry in [8], in test [10], in test [11], in [12] and in test [14] was “inactive” throughout. The result in [7] and in test [9] was inactive. Moreover, the Potency is 23.7 µM (active) in [20], 15.8 µM (active) in [16] and 11 µM (active) in test [18]. Further, the max activation in test [15] is 1.06%.
